# Data as given in PubChem BioAssay (EPA / NIEHS).
# The source made the active and inactive calls. How the source made its calls: active means hit-call score of the fitted dose curve at least 0.9, where 1 is the maximum; inactive means score below 0.9.
# Tests used:
# [1] = read-out: Tissue Factor, F3 (gene 2152); assay: BSK_CASM3C_TissueFactor: BioMAP Diversity Plus: CASM3C Assay for Tissue Factor Biomarker Activity (AID 2283052); conditions: primary human coronary artery smooth muscle cells; actives raise or lower the signal;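 further: cell surface tissue factor protein level read by ELISA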
# [2] = read-out: Interferon-gamma inducible Protein 10 (IP10), CXCL10 (gene 3627); assay: BSK_hDFCGF_IP10: BioMAP Diversity Plus: hDFCGF Assay for Interferon-gamma inducible Protein 10 (IP10) Biomarker Activity (AID 2283053); conditions: primary human foreskin fibroblasts; actives raise or lower the signal
# Summary of the method: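 Human foreskin fibroblast primary cells (hDFCGF system) were dosed with chemical and assayed at 24 h; IP-10 measured by ELISA. Activity fitted bidirectionally relative to DMSO negative control as baseline.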
# [3] = read-out: Urokinase-type plasminogen activator receptor (uPAR), PLAUR (gene 5329); assay: BSK_CASM3C_uPAR: BioMAP Diversity Plus: CASM3C Assay for Urokinase-type plasminogen activator receptor (uPAR) Biomarker Activity (AID 2283054); conditions: primary human coronary artery smooth muscle cells; actives raise or lower the signal;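 further: cell-surface uPAR protein level quantified by ELISA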
# [4] = read-out: Vascular cell adhesion molecule 1 (VCAM1), VCAM1 (gene 7412); assay: BSK_CASM3C_VCAM1: BioMAP Diversity Plus: CASM3C Assay for Vascular cell adhesion molecule 1 (VCAM1) Biomarker Activity (AID 2283055); conditions: primary human coronary artery smooth muscle cells; actives raise or lower the signal;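 further: VCAM-1 protein level quantified by ELISA on the cells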
# [5] = read-out: Collagen III, COL3A1 (gene 1281); assay: BSK_hDFCGF_CollagenIII: BioMAP Diversity Plus: hDFCGF Assay for Collagen III Biomarker Activity (AID 2283056); conditions: primary human foreskin fibroblasts; actives raise or lower the signal
# Summary of the method: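 Human foreskin primary fibroblasts were exposed to test chemicals for 24 h, after which collagen III was quantified by ELISA. Activity was fitted bidirectionally against DMSO as negative control and baseline.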
# [6] = read-out: Epidermal growth factor receptor (EGFR), EGFR (gene 1956); assay: BSK_hDFCGF_EGFR: BioMAP Diversity Plus: hDFCGF Assay for Epidermal growth factor receptor (EGFR) Biomarker Activity (AID 2283057); conditions: primary human foreskin fibroblasts; actives raise or lower the signal
# Summary of the method: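 Primary human foreskin fibroblasts were exposed to compound for 24 h, after which cell-surface EGFR was quantified by ELISA. Activity was fitted bidirectionally against the DMSO negative control as baseline.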
# [7] = read-out: Interleukin-8 (IL8), CXCL8 (gene 3576); assay: BSK_hDFCGF_IL8: BioMAP Diversity Plus: hDFCGF Assay for Interleukin-8 (IL8) Biomarker Activity (AID 2283058); conditions: primary human foreskin fibroblasts; actives raise or lower the signal
# Summary of the method: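 hDFCGF human dermal fibroblasts; 24 h chemical exposure; IL-8 by ELISA; bidirectional curve fit vs DMSO baseline; gain or loss of signal scored.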
# [8] = BSK_hDFCGF_Proliferation: Cell Proliferation Assessment in the BioMAP Diversity Plus: hDFCGF Assay (AID 2283059); conditions: primary human foreskin fibroblasts;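 further: curves fitted for both rise and fall of signal versus DMSO baseline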
# Summary of the method: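 Steps: dose primary human dermal fibroblasts (foreskin); […] fix in 10% TCA; stain with 0.1% SRB; read 560 nm; fit gain or loss of signal against DMSO.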
# [9] = read-out: Macrophage colony-stimulating factor (MCSF), CSF1 (gene 1435); assay: BSK_hDFCGF_MCSF: BioMAP Diversity Plus: hDFCGF Assay for Macrophage colony-stimulating factor (MCSF) Biomarker Activity (AID 2283060); conditions: primary human foreskin fibroblasts; actives raise or lower the signal
# Summary of the method: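 Human foreskin primary fibroblasts were treated with test chemical for 24 h, and M-CSF was then measured by ELISA. Data were fitted bidirectionally against DMSO as the negative control and activity baseline.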
# [10] = BSK_hDFCGF_SRB: Viability Assessment in the BioMAP Diversity Plus: hDFCGF Assay (AID 2283061); conditions: primary human foreskin fibroblasts;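 further: cells exposed to compound for 24 h before the read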
# Summary of the method: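 Human foreskin primary fibroblasts were treated with compound and assessed 24 h after dosing. Total protein was measured by sulforhodamine B staining (0.1% SRB after 10% TCA fixation, 560 nm read) as a cytotoxicity marker, with bidirectional fitting against DMSO baseline.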
structure (smiles),measurement,setting,value
CCCCCCCCCCCCCO,outcome,[1],inactive
same,AC50,[2],13.2 µM (active)
same,outcome,[3],inactive
same,AC50,[4],28.3 µM (active)
same,AC50,[5],12.9 µM (active)
same,outcome,[6],inactive
same,AC50,[7],29.9 µM (active)
same,AC50,[8],8.61 µM (active)
same,AC50,[9],13.7 µM (active)
same,AC50,[10],13.1 µM (active)
NC(=O)Cn1c(=O)cc(CCN2CCN(c3nccc4sccc34)CC2)c2ccc(F)cc21,outcome,[1],inactive
same,outcome,[2],inactive
same,outcome,[3],inactive
same,outcome,[4],inactive
same,outcome,[5],inactive
same,outcome,[7],inactive
same,outcome,[8],inactive
same,outcome,[9],inactive
same,outcome,[10],inactive
CNC(=O)[C@H]1O[C@@H](n2cnc3c(NCc4cc(Cl)ccc4OCc4cc(C)no4)ncnc32)[C@H](O)[C@@H]1N,outcome,[1],inactive
same,outcome,[2],inactive
same,outcome,[3],inactive
same,outcome,[4],inactive
same,outcome,[5],inactive
same,outcome,[7],inactive
same,outcome,[8],inactive
same,outcome,[9],inactive
same,outcome,[10],inactive
FC(F)(F)C(F)(F)C(F)(F)C(F)(F)C(F)(F)C(F)(F)CCI,outcome,[1],inactive
same,outcome,[2],inactive
same,outcome,[3],inactive
same,outcome,[4],inactive
same,outcome,[5],inactive
same,outcome,[7],inactive
same,outcome,[8],inactive
same,outcome,[9],inactive
same,outcome,[10],inactive
Cc1ccc2ncccc2c1,outcome,[1],inactive
same,outcome,[2],inactive
same,outcome,[3],inactive
same,outcome,[4],inactive
same,outcome,[5],inactive
same,outcome,[7],inactive
same,outcome,[8],inactive
same,outcome,[9],inactive
same,outcome,[10],inactive
CN1CCN(Cc2cc(-c3ccc4[nH]c(=O)oc4c3)co2)[C@@H](c2ccc(F)cc2)C1,outcome,[1],inactive
same,outcome,[2],inactive
same,outcome,[3],inactive
same,outcome,[4],inactive
same,outcome,[5],inactive
same,outcome,[7],inactive
same,AC50,[8],17.6 µM (active)
same,AC50,[9],8.77 µM (active)
same,AC50,[10],17.6 µM (active)
CCCCCCCCCCCC(=O)OC,outcome,[1],inactive
same,outcome,[2],inactive
same,outcome,[3],inactive
same,outcome,[4],inactive
same,outcome,[5],inactive
same,outcome,[7],inactive
same,AC50,[8],28.9 µM (active)
same,outcome,[9],inactive
same,outcome,[10],inactive
Cc1cccc(C)c1O,outcome,[1],inactive
same,outcome,[2],inactive
same,outcome,[3],inactive
same,outcome,[4],inactive
same,outcome,[5],inactive
same,outcome,[7],inactive
same,outcome,[8],inactive
same,outcome,[9],inactive
same,outcome,[10],inactive
CCCCc1ccc2c(n1)[C@@H](c1ccc(OC)cc1C[C@H](C)C(=O)O)[C@H](C(=O)O)[C@H]2c1ccc2c(c1)OCO2,outcome,[1],inactive
same,outcome,[2],inactive
same,outcome,[3],inactive
same,outcome,[4],inactive
same,outcome,[5],inactive
same,outcome,[7],inactive
same,outcome,[8],inactive
same,outcome,[9],inactive
same,outcome,[10],inactive
Cc1ccc(C)c(O)c1C,outcome,[1],inactive
same,outcome,[2],inactive
same,outcome,[3],inactive
same,outcome,[4],inactive
same,outcome,[5],inactive
same,outcome,[7],inactive
same,outcome,[8],inactive
same,outcome,[9],inactive
same,outcome,[10],inactive
Clc1cc(Cl)c(Cl)cc1Cl,outcome,[1],inactive
same,outcome,[2],inactive
same,outcome,[3],inactive
same,outcome,[4],inactive
same,outcome,[5],inactive
same,outcome,[7],inactive
same,outcome,[8],inactive
same,outcome,[9],inactive
same,outcome,[10],inactive
C[C@]12C=CC(=O)C=C1CC[C@@H]1[C@@H]2C(=O)C[C@@]2(C)[C@H]1CC[C@]2(O)C(=O)CO,outcome,[1],inactive
same,outcome,[2],inactive
same,AC50,[3],0.239 µM (active)
same,outcome,[4],inactive
same,outcome,[5],inactive
same,outcome,[7],inactive
same,outcome,[8],inactive
same,outcome,[9],inactive
same,outcome,[10],inactive
Oc1ccc2ccccc2c1N=Nc1ccccc1,outcome,[1],inactive
same,outcome,[2],inactive
same,outcome,[3],inactive
same,outcome,[4],inactive
same,outcome,[5],inactive
same,outcome,[7],inactive
same,AC50,[8],5.03 µM (active)
same,outcome,[9],inactive
same,outcome,[10],inactive
COCCOCCOC,outcome,[1],inactive
same,outcome,[2],inactive
same,outcome,[3],inactive
same,outcome,[4],inactive
same,AC50,[5],0.148 µM (active)
same,outcome,[7],inactive
same,outcome,[8],inactive
same,outcome,[9],inactive
same,outcome,[10],inactive
CCCCC(CC)COC(=O)CC(C(=O)OCC(CC)CCCC)S(=O)(=O)O (stereo unspecified),outcome,[1],inactive
same,AC50,[2],7.42 µM (active)
same,outcome,[3],inactive
same,outcome,[4],inactive
same,AC50,[5],8.52 µM (active)
same,AC50,[7],12.9 µM (active)
same,AC50,[8],10 µM (active)
same,AC50,[9],9.34 µM (active)
same,AC50,[10],24.4 µM (active)
CC(=O)OC/C=C(\C)CCC=C(C)C,outcome,[1],inactive
same,outcome,[2],inactive
same,outcome,[3],inactive
same,outcome,[4],inactive
same,outcome,[5],inactive
same,outcome,[7],inactive
same,AC50,[8],0.597 µM (active)
same,outcome,[9],inactive
same,outcome,[10],inactive
Oc1ccc2c(c1)OC[C@@H](N1CCC(O)(c3ccc(F)cc3)CC1)[C@H]2O,outcome,[1],inactive
same,outcome,[2],inactive
same,outcome,[3],inactive
same,outcome,[4],inactive
same,outcome,[5],inactive
same,outcome,[7],inactive
same,outcome,[8],inactive
same,outcome,[9],inactive
same,outcome,[10],inactive
COc1cc(-c2nc(NC(=O)c3cc4cc(C)cc(C)c4n3CC(=O)O)sc2CCC2CCCCC2)c(OC)cc1Cl,outcome,[1],inactive
same,AC50,[2],0.46 µM (active)
same,AC50,[3],6.56 µM (active)
same,AC50,[4],10.2 µM (active)
same,AC50,[5],0.203 µM (active)
same,AC50,[7],2.36 µM (active)
same,AC50,[8],0.128 µM (active)
same,AC50,[9],0.42 µM (active)
same,AC50,[10],0.771 µM (active)
CCOc1ccc2c(c1)C(C)=CC(C)(C)N2,outcome,[1],inactive
same,AC50,[2],20 µM (active)
same,outcome,[3],inactive
same,outcome,[4],inactive
same,AC50,[5],15.1 µM (active)
same,outcome,[7],inactive
same,AC50,[8],24.3 µM (active)
same,AC50,[9],6.14 µM (active)
same,outcome,[10],inactive
COc1ccc(S(=O)(=O)N2C(=O)[C@@](c3ccccc3OC)(N3C[C@H](O)C[C@H]3C(=O)N(C)C)c3cc(Cl)ccc32)c(OC)c1,outcome,[1],inactive
same,outcome,[2],inactive
same,outcome,[3],inactive
same,outcome,[4],inactive
same,outcome,[5],inactive
same,outcome,[7],inactive
same,AC50,[8],30.5 µM (active)
same,outcome,[9],inactive
same,AC50,[10],26.5 µM (active)
Cc1nc(-c2ccc3c(c2)CCN(CCC2CCC(NC(=O)/C=C/c4ccc(F)cc4)CC2)CC3)no1 (stereo unspecified),outcome,[1],inactive
same,outcome,[2],inactive
same,outcome,[3],inactive
same,AC50,[4],6.35 µM (active)
same,outcome,[5],inactive
same,outcome,[7],inactive
same,outcome,[8],inactive
same,outcome,[9],inactive
same,outcome,[10],inactive
CC(=O)OCCOCCOCCOC(C)=O,outcome,[1],inactive
same,outcome,[2],inactive
same,outcome,[3],inactive
same,outcome,[4],inactive
same,outcome,[5],inactive
same,outcome,[7],inactive
same,outcome,[8],inactive
same,outcome,[9],inactive
same,outcome,[10],inactive
CC1=C(/C=C/C(C)=C/C=C/C(C)=C/CO)C(C)(C)CCC1,outcome,[1],inactive
same,AC50,[2],27.4 µM (active)
same,outcome,[3],inactive
same,outcome,[4],inactive
same,outcome,[5],inactive
same,outcome,[7],inactive
same,AC50,[8],12.4 µM (active)
same,AC50,[9],24.2 µM (active)
same,AC50,[10],37.8 µM (active)
Nc1nc(N)c2nc(CNc3ccc(C(=O)N[C@@H](CCC(=O)O)C(=O)O)cc3)cnc2n1,outcome,[1],inactive
same,outcome,[2],inactive
same,outcome,[3],inactive
same,outcome,[4],inactive
same,outcome,[5],inactive
same,outcome,[7],inactive
same,outcome,[8],inactive
same,outcome,[9],inactive
same,outcome,[10],inactive
CNCc1cc(F)ccc1Oc1ccc(Cl)c(Cl)c1,outcome,[1],inactive
same,outcome,[2],inactive
same,outcome,[3],inactive
same,outcome,[4],inactive
same,outcome,[5],inactive
same,outcome,[7],inactive
same,AC50,[8],23.8 µM (active)
same,outcome,[9],inactive
same,outcome,[10],inactive
Cc1ccc(C(C)C)c(O)c1,outcome,[1],inactive
same,outcome,[2],inactive
same,outcome,[3],inactive
same,outcome,[4],inactive
same,outcome,[5],inactive
same,outcome,[7],inactive
same,outcome,[8],inactive
same,outcome,[9],inactive
same,outcome,[10],inactive
Cc1nc(C)nc(N2C[C@@H](C)N(c3ccnc([C@@H](C)O)n3)[C@@H](C)C2)n1,outcome,[1],inactive
same,outcome,[2],inactive
same,outcome,[3],inactive
same,outcome,[4],inactive
same,outcome,[5],inactive
same,outcome,[7],inactive
same,outcome,[8],inactive
same,outcome,[9],inactive
same,outcome,[10],inactive
COc1ccc2c(c1)c(CC(=O)O)c(C)n2C(=O)c1ccc(Cl)cc1,outcome,[1],inactive
same,outcome,[2],inactive
same,outcome,[3],inactive
same,outcome,[4],inactive
same,AC50,[5],20 µM (active)
same,outcome,[7],inactive
same,AC50,[8],13.1 µM (active)
same,outcome,[9],inactive
same,outcome,[10],inactive
O=c1c(O)c(-c2ccc(O)c(O)c2)oc2cc(O)cc(O)c12,AC50,[1],4.13 µM (active)
same,AC50,[2],20 µM (active)
same,AC50,[3],6.66 µM (active)
same,outcome,[4],inactive
same,outcome,[5],inactive
same,outcome,[7],inactive
same,AC50,[8],11.5 µM (active)
same,AC50,[9],7.26 µM (active)
same,AC50,[10],12.2 µM (active)
COC(=O)c1ccc(O)cc1,outcome,[1],inactive
same,outcome,[2],inactive
same,outcome,[3],inactive
same,outcome,[4],inactive
same,outcome,[5],inactive
same,outcome,[7],inactive
same,outcome,[8],inactive
same,outcome,[9],inactive
same,outcome,[10],inactive
